Consider 103 compounds from ChEMBL document CHEMBL3988442, “University of Dundee, Small-Polar-MMV Screening Library” (2021).

Among all 48,000 compounds or so, about 13,000 (27%) showed an effect of 50% or more. Some of the results follow.

For this test, the system named is Wolbachia pipientis. The experiment in a line: Anti-Wolbachia Cell-Based Screen. The format is functional. More on the design: scale not given: in the data most compounds retested in dose-response had high values. The note with it: 5 µM.
With `CC(=O)Nc1ccc2nc(CN(C)Cc3snnc3C)ccc2c1`, the “Percent Effect” value is listed as 89.45%.
The result for `CC(N)C(=O)N1CCC(Oc2cccc(C(F)(F)F)c2)CC1` (stereo not drawn) reads -15.39%; that for `Cc1nc(CN(C)C(=O)C2CC(=O)N(c3cccc(O)c3)C2)cs1` (stereo not drawn), -3.806%.
As for `CN(C)C(=O)CO[C@H]1CO[C@@]2(CCN(Cc3ccoc3)C2)C1`, the figure is -7.87%; as for `Cc1cc(C(=O)N2CCC3(CC2)C(=O)N(C)CCN3CC2CC2)c(C)o1.O=C(O)C(F)(F)F`, 105.3%.
As for `Cc1ncsc1C(=O)N(Cc1cccnc1)C1CC1`, the “Percent Effect” value turned out to be 11.29%.
As for `COc1ccccc1CC(=O)NS(=O)(=O)c1ccc(C#N)cc1`, the “Percent Effect” value worked out at 90.41%.
The result for `Cc1ccc(CN(Cc2ccccn2)C(=O)C2CCCCCN2C)s1` (stereo not drawn) reads -49.91%; that for `O=C(c1cscn1)N(CCCO)S(=O)(=O)c1cccs1`, 7.908%.
The result for `CCN1CCN(c2nc(C(C)C)nc3c(C)nn(CC)c23)CC1` reads -2.933%; that for `COCc1noc(C2(c3ccc(F)cc3)CCC2)n1`, -10.25%; that for `CCN1CCCC(c2c(-c3ccccc3)ncn2CCc2c[nH]cn2)C1` (stereo not drawn), -19.27%.
For `Cc1cc(N(C)C)nc(NC2CCc3nc(C)nn3C2)n1` (stereo not drawn), the “Percent Effect” value is 0.6524%.
The result for `CC(C)(C)c1n[nH]cc1CNC1CCC(O)CC1` (stereo not drawn) reads 81.49%.
As for `COc1c(CNCC(O)c2ccc(C)cc2)c(C(C)C)nn1C` (stereo not drawn), the figure is 85.73%.
Consider `CCn1ccnc1CN1CCC(Oc2cccc(F)c2)(C(=O)O)CC1`, for which the “Percent Effect” value is listed as -6.452%.
The result for `Cc1ccc(C(=O)NC2CCN(C(C)C)C2)c(=O)[nH]1` (stereo not drawn) reads 89.09%.
As for `CC(C)Nc1nc2c(s1)C(=O)CN(C(=O)NCCc1ccccc1)C2`, the figure is 113.9%.
Take `CN(Cc1ccccc1NCc1ncc[nH]1)C(=O)c1cccs1`: the “Percent Effect” value is on record as 4.243%.
For `Cc1cccc(NS(=O)(=O)c2cc(C(=O)O)oc2C)c1Cl`, the “Percent Effect” value was -7.287%.
As for `Cc1ccc(CN2CCCC3(COCCN(Cc4c[nH]nn4)C3)C2)s1.O=C(O)C(F)(F)F.O=C(O)C(F)(F)F` (stereo not drawn), the figure is -11.68%; as for `O=C(COCC1CC1)N1CCCC1c1nc(-c2ccccc2F)c[nH]1` (stereo not drawn), 4.201%; as for `OCC1CCCCN1Cc1nc(Cc2cccc(F)c2)no1` (stereo not drawn), -3.414%.
The result for `CCOC(C)c1nc(CN2CCN(CC(F)F)CC2)cs1` (stereo not drawn) reads -28.37%.
The result for `CC(C)OCCN(C)CC(c1cccs1)N1CCOCC1` (stereo not drawn) reads -0.1545%; that for `CO[C@H]1CO[C@@]2(CCCN(C(=O)C3CC=CC3)C2)C1`, 107.2%.
As for `Cc1ccc(CN2C[C@@H]3COC[C@@H](NS(C)(=O)=O)[C@@H]3C2)o1.O=C(O)C(F)(F)F`, the “Percent Effect” value is -14.86%.
`N#CC1(C(=O)NCCCNc2ccc(C(F)(F)F)cn2)CCCC1`: the “Percent Effect” value is on record as -0.7429%.
The result for `O=C(c1ccc(Cn2cc(Br)cn2)cc1)N1CCCC1` reads 26.22%; that for `Fc1ccc(CN2CCC(c3nccnc3-n3ccnc3)CC2)cc1`, -7.393%.
Consider `Cc1ccc(C(=O)N2CCC3(CC2)c2ccccc2[C@@H](N)[C@@H]3O)cc1F`, for which the “Percent Effect” value is recorded as -5.913%.
The result for `CCN1C(=O)CC[C@]12CC[C@@H](NC(=O)NCc1cccnc1)CC2.O=C(O)C(F)(F)F` reads 126.1%.
Take `CC1(C)Cc2nc(C(C)(C)C)ncc2C(NC(=O)Cc2nnn[nH]2)C1` (stereo not drawn): the “Percent Effect” value came out at 84.56%.
As for `CN(Cc1ccccc1)c1ncccc1CNC1CCSCC1`, the figure is -9.19%; as for `CCc1ccccc1OCCN1C[C@@H](NS(C)(=O)=O)[C@H](C(C)C)C1`, 0.8676%.
The result for `O=C(CN1CCc2cncnc2C1)NC1CCCCNC1=O` (stereo not drawn) reads -3.554%; that for `CC(C)c1nccn1CCCNC(=O)c1ccc(-c2cncnc2)nc1`, -0.1776%; that for `COC(=O)C1=NOC(Cc2cc(OC)c3c(c2)OCO3)C1` (stereo not drawn), 94.65%.
As to `Cn1cnc2c1CCN(Cc1nc(COc3ccc(F)cc3)no1)C2`, the “Percent Effect” value was found to be 1.894%.
The result for `CCOc1ccc(CNC(=O)N(C)Cc2ncnn2C)cc1C` reads 11.45%; that for `CCOCC1CC2(CCN(C(=O)c3ccccn3)CC2)CO1.O=C(O)C(F)(F)F` (stereo not drawn), -17.18%.
The result for `CCc1csc(CCNC(=O)C2CC(=O)N(C(C)C)C2)n1` (stereo not drawn) reads 2.498%.
As for `CC(C)NC(=O)[C@@H]1C[C@@H](N)CN1C(=O)c1cc2c([nH]c1=O)CCCC2`, the figure is 7.662%; as for `O=C(NCCn1cccc1)c1c(O)cc(F)cc1F`, 114.7%; as for `COc1cccc(-c2ccc(CNC(=O)c3ccc(=O)n(C)c3)cc2)c1`, 0.1145%.
Turning to `CS(=O)(=O)NC1CCN(C(=O)c2cc3ccccc3s2)C1` (stereo not drawn), the “Percent Effect” value is given as -26.49%.
The result for `CNc1nc(C(=O)N2C[C@H]3CC[C@@H]2CN(C2CCOCC2)C3)cs1` reads -0.4329%; that for `COc1ccc(N(C(=O)c2cnc(C)cn2)C(C)C)cc1F`, 9.374%; that for `Cc1ccc(C(=O)N(CC(=O)O)CC(C)C)cc1F`, 102.6%.
As for `Cc1ccc(C)c(-c2[nH]c3ccccc3c2C(=O)O)c1`, the figure is 107.7%.
With `O=C1[C@H]2CN(S(=O)(=O)c3cccs3)C[C@H]2CN1CC1CC1`, the “Percent Effect” value is reported as -15.27%.
As for `CN1CCC(N(C)CCC(=O)N2CCC(OCc3ccccc3)CC2)C1` (stereo not drawn), the figure is -15.08%; as for `CCc1nnc(CN2CCCN(C(=O)c3ccccn3)CC2)o1`, -2.51%.
As to `CCc1nsc(N2CCCN(C(=O)c3ccsc3)CC2)n1`, the “Percent Effect” value was 9.27%.
As for `Clc1cc(N2CCN(C3CCOCC3)CC2)nc2[nH]ccc12`, the figure is 109.8%; as for `O=C1OCCN1CCN1CCCN(Cc2ccccc2F)CC1`, 0.37%.
For `CCOC(=O)N1CCN(C(=O)c2cc(-c3ccccc3F)on2)CC1`, the “Percent Effect” value was 1.064%.
Take `CC(C)N1CCC(N2CCCC(C(=O)NCC3(C)COC3)C2)CC1` (stereo not drawn): the “Percent Effect” value is given as -5.464%.
As for `CC(=O)c1cnc(NCC2OCCc3ccccc32)nc1C` (stereo not drawn), the figure is 8.592%.
As for `Cc1nc(CNC(=O)NCC(O)c2ccc(F)c(F)c2)cs1` (stereo not drawn), the “Percent Effect” value is 9.084%.
For `Cl.O=C(Nc1cc(C(F)(F)F)c[nH]c1=O)C1CCCCN1` (stereo not drawn), the “Percent Effect” value stood at 99.37%.
Turning to `CN1CCc2[nH]cnc2C12CCN(C(=O)c1noc3c1CCCC3)CC2`, the “Percent Effect” value is given as 33.96%.
As for `Cc1cnn(CC2CCCCN2CCn2cncn2)c1` (stereo not drawn), the figure is -5.934%; as for `O=C1COC2(COCCN(c3cnccn3)C2)CN1c1cccc(F)c1` (stereo not drawn), -3.492%.
As for `Cc1noc(C)c1CCC(=O)N1CCN(CCn2cncn2)CC1`, the figure is -13.84%; as for `COCC(C)NC(=O)c1nnn(-c2ccc(Br)cc2)n1` (stereo not drawn), 4.837%.
For the compound `CC(C1CC1)n1nccc1NC(=O)CN(C)C(=O)OC(C)(C)C` (stereo not drawn), the “Percent Effect” value is 1.565%.
As for `O=C(NCCc1cccs1)[C@H]1CO[C@H]2CCN(CC3CC3)C[C@H]2C1.O=C(O)C(F)(F)F`, the figure is 100.3%; as for `CCc1nnsc1C(=O)N1CCCN(Cc2ccc(F)cc2)CC1`, 12.06%; as for `CC(=O)c1cn(CC(=O)N2CCCC(O)(CO)C2)c2ccccc12` (stereo not drawn), -9.342%.
With `CCOC(=O)N1CCC(OC)c2ccccc2N(CC(=O)NC)C(=O)C1` (stereo not drawn), the “Percent Effect” value was 117.4%.
As for `Cc1cnc(CN(C)C2CCN(CC(=O)Nc3c(C)n[nH]c3C)C2)o1` (stereo not drawn), the figure is -8.354%; as for `CN(c1ccccc1)c1ccc(CC2CCCN(CCO)C2)nn1` (stereo not drawn), 94.33%.
As to `O=C(C1CC1)N1CC2(CCNCC2)c2cc(F)ccc21.O=C(O)C(F)(F)F`, the “Percent Effect” value is -3.609%.
The result for `N#Cc1cccc(NC(=O)N2CCCC(N3CCCC3=O)C2)c1` (stereo not drawn) reads -2.402%.
With `CCOc1cc(CNCCCn2ccnc2)cc(Cl)c1OC`, the “Percent Effect” value stood at -2.323%.
As for `CC(Oc1ccc(F)cc1F)C(=O)N1CCC2(CC1)CC(=O)N(C)C2` (stereo not drawn), the figure is -15.1%; as for `c1csc(-c2noc(CN3CCc4cncnc4C3)n2)c1`, 93.12%.
The result for `Cc1ccc(-c2ccnc(N[C@H]3COC[C@@H]3N3CCCCC3)n2)c(C)n1` reads 10.8%.
As for `COC(=O)N1CCCC(C(=O)N2CCCCC2)C1` (stereo not drawn), the figure is -8.373%; as for `CC(=O)Nc1nc(C2CCN(CC(N)=O)CC2)cs1`, -6.255%.
In the case of `Cc1cnc(C(=O)N2CCN(C(=O)C(C)C)[C@@H]3CS(=O)(=O)C[C@@H]32)cn1`, the “Percent Effect” value amounted to -9.288%.
The result for `Cc1nc(C)n(CC2CN(Cc3cccc(C(N)=O)c3)CCO2)n1` (stereo not drawn) reads -4.426%.
As for `COCc1ccc(C(=O)N2CCc3c(ncnc3N3CCOCC3)C2)o1`, the figure is -21.39%; as for `Cc1cncc(C2CCCN(C(=O)c3scnc3C)C2)n1` (stereo not drawn), -6.162%; as for `CC(c1nc(C2CC2)no1)N(C)Cc1cccc(F)c1` (stereo not drawn), 12.3%.
As for `CCN1CCCC(O)(CNCc2ccncc2)C1` (stereo not drawn), the figure is 6.912%; as for `N#Cc1ncn(CCC(=O)Nc2cc(Cl)ccc2Cl)n1`, 94.62%.
In the case of `CCc1nnc(Nc2cc(C)nc(C3CCN(c4cnccn4)C3)n2)s1` (stereo not drawn), the “Percent Effect” value was 134.1%.
As for `O=C(c1cc(C2CC2)nc2onc(-c3ccccc3)c12)N1CC[C@H](O)C1`, the figure is 6.458%; as for `CC(=O)N1[C@H](Cn2cncn2)C[C@@H]2CN(c3ncc(F)cn3)CC[C@@H]21.O=C(O)C(F)(F)F`, -4.782%.
On to `C[C@@H]1CN2C[C@H](O)CC2CN1Cc1ccc2nccnc2c1` (stereo partly drawn), for which the “Percent Effect” value was 113.8%.
As for `O=C(c1cn2cc(Cl)cnc2n1)N1CCOCC(O)(CN2CCCC2)C1` (stereo not drawn), the figure is -2.711%; as for `CN1CCCC(CCC(=O)N2CCc3sc(C(=O)N(C)C)cc3C2)C1` (stereo not drawn), -22.79%.
The result for `CC(=O)N1CCC2(CC1)[C@@H]1CN(C(=O)N(C)C)C[C@@H]1C(=O)N2C` reads -8.179%; that for `CN(C)C(=O)CN1CCOCC2(CCN(CC3CCOC3)CC2)C1.O=C(O)C(F)(F)F.O=C(O)C(F)(F)F` (stereo not drawn), -17.88%; that for `O=C(NC1CCCN(CCCc2ccccc2)C1)c1ccc(Cl)s1` (stereo not drawn), 85.82%.
As for `CN1CCC(CN(C)S(=O)(=O)CC2CCCCC2)CC1`, the figure is -3.898%; as for `CCO[C@H]1CN(C)C[C@@H]1NC(=O)c1c[nH]nc1C1CCCCC1`, -8.959%; as for `Cc1ccc(C(=O)NCC(C)Cn2cccn2)c(=O)[nH]1` (stereo not drawn), -11.2%.
In the case of `Nc1ccnc(N2CCCC(CCc3ccccc3)(C(=O)O)C2)n1` (stereo not drawn), the “Percent Effect” value was found to be -8.777%.
As for `c1ccc(Oc2ccc(CNCC3CNc4ccnn4C3)cn2)cc1` (stereo not drawn), the figure is 117.1%; as for `CCOc1ccccc1OCC(=O)NCc1ncc(C)c(OC)c1C`, 8.111%.
